Molecules are shown by their SMILES. Active and inactive are the calls of the source. How the source made its calls: active means hit-call score of the fitted dose curve at least 0.9, where 1 is the maximum; inactive means score below 0.9.

This note sets out measurements from PubChem BioAssay (EPA / NIEHS).

Holding throughout (conditions): mRNA level, 48 h; actives raise or lower the signal
Read-out in assay [1]: Bcl-2 (BAX) gene, BAX (gene 581)
The assay is described as follows: LTEA_HepaRG_BAX: Life Technologies and Expression Analysis (LTEA) Assay for Bcl-2 (BAX) gene using HepaRG (AID 2283470). Summed up: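 Gene expression measured by Fluidigm qRT-PCR with three housekeeping genes for normalisation. HepaRG cells, plated 48 h beforehand, treated 48 h at up to 100 uM (8-point, half-log) in 0.5% DMSO. Bidirectional fitting versus DMSO.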

Read-out in assay [2]: adenosine kinase (ADK) gene, ADK (gene 132)
Kind of assay: LTEA_HepaRG_ADK: Life Technologies and Expression Analysis (LTEA) Assay for adenosine kinase (ADK) gene using HepaRG (AID 2283471). Summed up: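 HepaRG (human liver), 48 h chemical exposure, 8-pt half-log series, top 100 uM, 0.5% DMSO vehicle. Readout: ADK mRNA by qRT-PCR vs housekeeping genes; bidirectional curve fit relative to DMSO baseline.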

Read-out in assay [3]: Alpha-fetoprotein (AFP) gene, AFP (gene 174)
The assay is described as follows: LTEA_HepaRG_AFP: Life Technologies and Expression Analysis (LTEA) Assay for Alpha-fetoprotein (AFP) gene using HepaRG (AID 2283472). Summed up: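 AFP transcript measured by TaqMan qRT-PCR with three housekeeping genes for normalization, after 48 h chemical treatment of HepaRG cells (top 100 uM, half-log steps, 0.5% DMSO). Gain or loss fitted against vehicle.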

Read-out in assay [4]: BCL2L11 (gene 10018)
Kind of assay: LTEA_HepaRG_BCL2L11: Life Technologies and Expression Analysis (LTEA) Assay for Bcl-2 (BCL2L11) gene using HepaRG (AID 2283473). Summed up: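 Read-out is BCL2L11 transcript level by qRT-PCR, normalized to three housekeeping genes and fitted bidirectionally against 0.5% DMSO vehicle. HepaRG cells received chemicals for 48 h in serum-free induction medium, 100 uM down in half-log dilutions.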

Read-out in assay [5]: Apoptosis regulator Bcl-2 (Homo sapiens) (UniProt P10415)
Kind of assay: LTEA_HepaRG_BCL2: Life Technologies and Expression Analysis (LTEA) Assay for Bcl-2 gene using HepaRG (AID 2283475). Summed up:
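qRT-PCR of BCL2 transcript, normalized to three housekeeping genes (ACTB, GAPDH, POLR2A), after 48 h chemical exposure of HepaRG cells; concentrations top 100 uM with half-log dilutions, 0.5% DMSO vehicle, duplicates; changes up or down fitted relative to vehicle.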

Read-out in assay [6]: Bcl-2 (BID) gene, BID (gene 637)
The assay is described as follows: LTEA_HepaRG_BID: Life Technologies and Expression Analysis (LTEA) Assay for Bcl-2 (BID) gene using HepaRG (AID 2283476). Summed up:
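Duplicate 48 h treatments of HepaRG cells in serum-free induction medium spanned 100 uM downward in half-log steps, 0.5% DMSO. Transcript change quantified by qRT-PCR against three housekeeping genes, fitted up or down versus DMSO.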

Read-out in assay [7]: Caspase-3 (Homo sapiens) (UniProt P42574)
Kind of assay: LTEA_HepaRG_CASP3: Life Technologies and Expression Analysis (LTEA) Assay for cysteine-aspartic acid protease (CASP3) using HepaRG (AID 2283477). Summed up: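 Read-out is CASP3 mRNA level by TaqMan qRT-PCR in human HepaRG cells after 48 h chemical exposure. Eight half-log concentrations topping at 100 uM were tested in 0.5% DMSO; gain or loss was fitted relative to DMSO.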

Read-out in assay [8]: Cytochrome P450 (CYP1A2), CYP1A2 (gene 1544)
The assay is described as follows: LTEA_HepaRG_CYP1A2: Life Technologies and Expression Analysis (LTEA) Assay for Cytochrome P450 (CYP1A2) using HepaRG (AID 2283479). Summed up:
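CYP1A2 transcript induction or loss, quantified by Fluidigm qRT-PCR against three housekeeping genes, was fitted bidirectionally against 0.5% DMSO controls. Human HepaRG cells received eight half-log concentrations from 100 uM over 48 h.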

Read-out in assay [9]: cysteine-aspartic acid protease (CASP8), CASP8 (gene 841)
Kind of assay: LTEA_HepaRG_CASP8: Life Technologies and Expression Analysis (LTEA) Assay for cysteine-aspartic acid protease (CASP8) using HepaRG (AID 2283480). Summed up:
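Concentration-response in duplicate up to 100 uM (half-log steps, 0.5% DMSO) on differentiated HepaRG cultures for 48 h. Expression change of CASP8 mRNA is determined by TaqMan qRT-PCR with housekeeping-gene normalization.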

Read-out in assay [10]: Cytochrome P450 (CYP2B6), CYP2B6 (gene 1555)
Kind of assay: LTEA_HepaRG_CYP2B6: Life Technologies and Expression Analysis (LTEA) Assay for Cytochrome P450 (CYP2B6) using HepaRG (AID 2283481). Summed up:
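HepaRG cells plated 48 h, switched to serum-free induction medium, then dosed 48 h (8 points, half-log from 100 uM, 0.5% DMSO). RNA isolated; CYP2B6 expression measured by qRT-PCR; gain or loss fitted relative to DMSO.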

Read-out in assay [11]: Cytochrome P450 2C19 (Homo sapiens) (UniProt P33261)
Kind of assay: LTEA_HepaRG_CYP2C19: Life Technologies and Expression Analysis (LTEA) Assay for CYP2C19 using HepaRG (AID 2283482). Summed up:
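Transcript levels of CYP2C19 were quantified by qRT-PCR after HepaRG cells were treated for 48 hours with test chemicals up to 100 uM (eight half-log concentrations, 0.5% DMSO vehicle). Gain or loss of signal was fitted relative to DMSO.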

Read-out in assay [12]: CYP2C8 (gene 1558)
The assay is described as follows: LTEA_HepaRG_CYP2C8: Life Technologies and Expression Analysis (LTEA) Assay for CYP2C8 using HepaRG (AID 2283483). Summed up:
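This is a transcriptional endpoint in HepaRG cultures: 48 h exposure, highest concentration 100 uM. CYP2C8 mRNA is quantified by TaqMan qRT-PCR.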

Read-out in assay [13]: CYP2C9 (gene 1559)
The assay is described as follows: LTEA_HepaRG_CYP2C9: Life Technologies and Expression Analysis (LTEA) Assay for CYP2C9 using HepaRG (AID 2283484). Summed up: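 Eight-point concentration-response (highest 100 uM, half-log dilutions) in HepaRG cells for 48 h; CYP2C9 expression by qRT-PCR normalized to ACTB, GAPDH, POLR2A. Bidirectional fit, DMSO baseline.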

Read-out in assay [14]: CYP2E1 (gene 1571)
The assay is described as follows: LTEA_HepaRG_CYP2E1: Life Technologies and Expression Analysis (LTEA) Assay for CYP2E1 using HepaRG (AID 2283485). Summed up:
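CYP2E1 transcript measured by Fluidigm qRT-PCR against three housekeeping genes in human HepaRG cells treated 48 h (top 100 uM, half-log steps, 0.5% DMSO vehicle). Gain or loss fitted relative to DMSO baseline.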

Read-out in assay [15]: CYP4A11 (gene 1579)
Kind of assay: LTEA_HepaRG_CYP4A11: Life Technologies and Expression Analysis (LTEA) Assay for CYP4A11 using HepaRG (AID 2283486). Summed up: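 HepaRG, 48 h chem exposure, 8 conc (100 uM top, half-log), 0.5% DMSO vehicle; qRT-PCR readout, housekeeping-gene normalized; bidirectional curve fit vs DMSO baseline.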

Read-out in assay [16]: DNA damage-inducible transcript 3 (DDIT3), DDIT3 (gene 1649)
Kind of assay: LTEA_HepaRG_DDIT3: Life Technologies and Expression Analysis (LTEA) Assay for DNA damage-inducible transcript 3 (DDIT3) using HepaRG (AID 2283488). Summed up: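 DDIT3 transcript was quantified by qRT-PCR with ACTB/GAPDH/POLR2A normalization after 48 h chemical treatment of differentiated HepaRG cells in 0.5% DMSO. Dosing was eight-point, half-log, top 100 uM, duplicate wells. Curves fitted bidirectionally versus DMSO.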

Read-out in assay [17]: Pro-epidermal growth factor (Homo sapiens) (UniProt P01133)
Kind of assay: LTEA_HepaRG_EGF: Life Technologies and Expression Analysis (LTEA) Assay for Epidermal growth factor (EGF) using HepaRG (AID 2283489). Summed up: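 HepaRG, 48 h dosing, 100 uM top, half-log x8, 0.5% DMSO. Readout: TaqMan qRT-PCR (Fluidigm array), housekeeping-normalized. Gain or loss of signal fit vs DMSO.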

Read-out in assay [18]: Apolipoprotein A-V (APOA5) gene, APOA5 (gene 116519)
Kind of assay: LTEA_HepaRG_APOA5: Life Technologies and Expression Analysis (LTEA) Assay for Apolipoprotein A-V (APOA5) gene using HepaRG (AID 2283474). Summed up:
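Readout is APOA5 transcript level by qRT-PCR on Fluidigm dynamic arrays, normalized to three housekeeping genes. HepaRG cultures received chemicals for 48 h at up to 100 uM (half-log steps, 0.5% DMSO), with gain or loss scored relative to DMSO.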

Read-out in assay [19]: Cytochrome P450 3A4 (Homo sapiens) (UniProt P08684)
Kind of assay: LTEA_HepaRG_CYP3A4: Life Technologies and Expression Analysis (LTEA) Assay for CYP3A4 using HepaRG (AID 2283487). Summed up: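 CYP3A4 transcript measured by TaqMan qRT-PCR and normalized to three housekeeping genes after 48 h chemical exposure of human HepaRG cells. Top concentration 100 uM, half-log steps, 0.5% DMSO vehicle; gain or loss fitted against DMSO baseline.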

Read-out in assay [20]: Cytochrome P450 (CYP24A1), CYP24A1 (gene 1591)
The assay is described as follows: LTEA_HepaRG_CYP24A1: Life Technologies and Expression Analysis (LTEA) Assay for Cytochrome P450 (CYP24A1) using HepaRG (AID 2283478). Summed up:
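HepaRG, 48 h chemical exposure, 8-pt half-log CRC from 100 uM, 0.5% DMSO vehicle, duplicates. Endpoint: CYP24A1 mRNA by Fluidigm TaqMan qRT-PCR, normalized ACTB/GAPDH/POLR2A; gain/loss fit vs DMSO.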

Sequence of Cytochrome P450 2C19 (Homo sapiens) (P33261 whole entry, looked up): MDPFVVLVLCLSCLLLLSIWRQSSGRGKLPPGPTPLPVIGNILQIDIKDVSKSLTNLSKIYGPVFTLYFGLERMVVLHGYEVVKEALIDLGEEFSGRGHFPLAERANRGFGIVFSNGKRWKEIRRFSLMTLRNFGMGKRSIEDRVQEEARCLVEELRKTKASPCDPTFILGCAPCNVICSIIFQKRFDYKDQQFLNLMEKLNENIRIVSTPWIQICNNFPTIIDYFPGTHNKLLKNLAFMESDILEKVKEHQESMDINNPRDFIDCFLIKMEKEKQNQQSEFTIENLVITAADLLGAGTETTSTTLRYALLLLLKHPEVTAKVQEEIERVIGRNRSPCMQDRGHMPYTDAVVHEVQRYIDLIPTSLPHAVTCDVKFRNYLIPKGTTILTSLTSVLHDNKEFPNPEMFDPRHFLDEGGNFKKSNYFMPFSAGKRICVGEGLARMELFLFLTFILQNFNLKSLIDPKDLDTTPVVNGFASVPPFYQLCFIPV
Sequence of Caspase-3 (Homo sapiens) (P42574 whole entry, looked up): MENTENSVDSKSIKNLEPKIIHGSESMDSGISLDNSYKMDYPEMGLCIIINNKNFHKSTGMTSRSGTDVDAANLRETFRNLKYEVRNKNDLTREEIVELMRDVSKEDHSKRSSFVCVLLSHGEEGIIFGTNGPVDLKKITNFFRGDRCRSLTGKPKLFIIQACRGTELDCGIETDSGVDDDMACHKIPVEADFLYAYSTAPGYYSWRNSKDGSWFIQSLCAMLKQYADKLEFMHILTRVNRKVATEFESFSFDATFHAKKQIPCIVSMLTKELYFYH
Sequence of Apoptosis regulator Bcl-2 (Homo sapiens) (P10415 whole entry, looked up): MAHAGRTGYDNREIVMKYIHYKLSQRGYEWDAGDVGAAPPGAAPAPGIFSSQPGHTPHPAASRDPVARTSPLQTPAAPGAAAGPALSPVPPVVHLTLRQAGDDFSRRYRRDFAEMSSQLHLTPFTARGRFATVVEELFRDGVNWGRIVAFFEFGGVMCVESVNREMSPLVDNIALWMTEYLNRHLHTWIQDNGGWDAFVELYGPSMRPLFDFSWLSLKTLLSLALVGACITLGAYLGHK
Sequence of Cytochrome P450 3A4 (Homo sapiens) (P08684 whole entry, looked up): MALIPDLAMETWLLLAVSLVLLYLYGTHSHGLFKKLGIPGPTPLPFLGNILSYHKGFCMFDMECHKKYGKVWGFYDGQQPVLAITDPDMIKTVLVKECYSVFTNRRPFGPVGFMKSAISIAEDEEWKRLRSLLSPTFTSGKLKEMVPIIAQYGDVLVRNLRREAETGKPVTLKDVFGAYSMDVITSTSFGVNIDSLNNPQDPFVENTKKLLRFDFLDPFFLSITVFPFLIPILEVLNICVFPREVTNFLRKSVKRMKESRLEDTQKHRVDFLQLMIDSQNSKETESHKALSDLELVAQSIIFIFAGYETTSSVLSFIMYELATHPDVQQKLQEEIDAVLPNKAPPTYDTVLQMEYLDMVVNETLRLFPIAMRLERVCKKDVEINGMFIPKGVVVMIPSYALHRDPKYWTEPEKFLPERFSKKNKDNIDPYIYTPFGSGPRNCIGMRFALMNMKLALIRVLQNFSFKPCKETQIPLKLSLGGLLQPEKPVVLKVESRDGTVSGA

For orientation: AC50 means the concentration giving half of the maximal activity seen. On to `CCCCCCCCOc1ccc(C(=O)c2ccccc2)c(O)c1`, for which the compound was classed as inactive in assay [1], in assay [2], in assay [3], in assay [4], in assay [5] and in assay [6]. The compound was called inactive in assay [7], in [9], in assay [11], in [12], in [13] and in assay [14]. Besides, the compound was classed as inactive in [15], in assay [16] and in assay [17]. Further, the half-maximal activity concentration (AC50) in assay [8] and in assay [10] was 50 µM (active) throughout.
Turning to `C[C@]12CC[C@@H]3c4ccc(O)cc4CC[C@H]3[C@@H]1CC[C@H]2O`, the outcome in [1], in [2], in assay [4], in assay [5], in assay [6] and in assay [7] was inactive. In addition, the compound was called inactive in [8], in assay [9], in assay [13], in assay [19], in assay [16] and in assay [17]. For the same compound, the AC50 in assay [3] is 75.7 µM (active); in [18], 50 µM (active); in assay [10], 1.19 µM (active); in assay [11], 3.77 µM (active); in [12], 1.46 µM (active); in assay [14] it was 88.4 µM (active). Besides, in assay [15], the AC50 is 78.2 µM (active).
As to `COCC(C)OCC(C)OCC(C)O` (stereo not given), the compound was called inactive in assay [1], in assay [2], in [3], in assay [4], in assay [5] and in assay [6]. The outcome in assay [7], in assay [20], in assay [8], in assay [9], in [11] and in [12] was inactive. Moreover, the call in assay [13], in [15], in [19], in [16] and in assay [17] was inactive. The AC50 in [10] was 25.8 µM (active); in assay [14] it was 50 µM (active).
